# Tests used:
# [1] = target: Ephrin type-A receptor 4 (Homo sapiens) (UniProt P54764); conditions: at 1 µM
# [2] = target: Ephrin type-A receptor 4 (Homo sapiens) (UniProt P54764); conditions: at 10 µM
# [3] = target: Ephrin type-A receptor 5 (Homo sapiens) (UniProt P54756); conditions: at 1 µM
# [4] = target: Ephrin type-A receptor 5 (Homo sapiens) (UniProt P54756); conditions: at 10 µM
# [5] = target: T1, Ephrin type-B receptor 2 (Homo sapiens) (UniProt P29323); conditions: at 10 µM
# T1 sequence (whole entry): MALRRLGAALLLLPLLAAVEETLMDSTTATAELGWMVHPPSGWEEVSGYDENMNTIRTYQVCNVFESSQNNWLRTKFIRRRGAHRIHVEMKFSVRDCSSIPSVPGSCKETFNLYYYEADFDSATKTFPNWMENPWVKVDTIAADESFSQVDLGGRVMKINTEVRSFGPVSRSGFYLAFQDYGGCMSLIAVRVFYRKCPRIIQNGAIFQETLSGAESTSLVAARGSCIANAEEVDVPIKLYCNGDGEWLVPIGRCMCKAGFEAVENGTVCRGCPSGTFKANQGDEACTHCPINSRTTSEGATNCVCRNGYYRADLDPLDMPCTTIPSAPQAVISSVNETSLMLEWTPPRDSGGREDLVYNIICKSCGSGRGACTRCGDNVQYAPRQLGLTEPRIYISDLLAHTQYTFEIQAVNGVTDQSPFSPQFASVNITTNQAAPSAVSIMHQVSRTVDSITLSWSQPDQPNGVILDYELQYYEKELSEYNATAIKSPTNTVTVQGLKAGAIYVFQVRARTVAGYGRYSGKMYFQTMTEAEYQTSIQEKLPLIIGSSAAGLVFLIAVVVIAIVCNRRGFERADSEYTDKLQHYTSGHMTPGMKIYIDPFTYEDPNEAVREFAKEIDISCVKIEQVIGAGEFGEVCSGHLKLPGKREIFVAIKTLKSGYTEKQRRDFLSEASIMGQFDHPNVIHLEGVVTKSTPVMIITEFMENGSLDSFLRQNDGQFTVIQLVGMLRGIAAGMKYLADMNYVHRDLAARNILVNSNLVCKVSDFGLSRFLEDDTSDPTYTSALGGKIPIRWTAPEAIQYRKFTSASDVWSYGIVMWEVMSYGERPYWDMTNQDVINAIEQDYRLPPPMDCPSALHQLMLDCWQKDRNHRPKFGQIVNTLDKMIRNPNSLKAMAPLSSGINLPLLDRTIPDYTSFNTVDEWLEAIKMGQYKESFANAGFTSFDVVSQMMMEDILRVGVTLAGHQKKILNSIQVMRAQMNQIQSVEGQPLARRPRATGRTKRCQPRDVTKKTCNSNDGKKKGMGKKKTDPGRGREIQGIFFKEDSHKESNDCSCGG
# [6] = target: T2, Ephrin type-B receptor 3 (Homo sapiens) (UniProt P54753); conditions: at 1 µM
# T2 sequence (whole entry): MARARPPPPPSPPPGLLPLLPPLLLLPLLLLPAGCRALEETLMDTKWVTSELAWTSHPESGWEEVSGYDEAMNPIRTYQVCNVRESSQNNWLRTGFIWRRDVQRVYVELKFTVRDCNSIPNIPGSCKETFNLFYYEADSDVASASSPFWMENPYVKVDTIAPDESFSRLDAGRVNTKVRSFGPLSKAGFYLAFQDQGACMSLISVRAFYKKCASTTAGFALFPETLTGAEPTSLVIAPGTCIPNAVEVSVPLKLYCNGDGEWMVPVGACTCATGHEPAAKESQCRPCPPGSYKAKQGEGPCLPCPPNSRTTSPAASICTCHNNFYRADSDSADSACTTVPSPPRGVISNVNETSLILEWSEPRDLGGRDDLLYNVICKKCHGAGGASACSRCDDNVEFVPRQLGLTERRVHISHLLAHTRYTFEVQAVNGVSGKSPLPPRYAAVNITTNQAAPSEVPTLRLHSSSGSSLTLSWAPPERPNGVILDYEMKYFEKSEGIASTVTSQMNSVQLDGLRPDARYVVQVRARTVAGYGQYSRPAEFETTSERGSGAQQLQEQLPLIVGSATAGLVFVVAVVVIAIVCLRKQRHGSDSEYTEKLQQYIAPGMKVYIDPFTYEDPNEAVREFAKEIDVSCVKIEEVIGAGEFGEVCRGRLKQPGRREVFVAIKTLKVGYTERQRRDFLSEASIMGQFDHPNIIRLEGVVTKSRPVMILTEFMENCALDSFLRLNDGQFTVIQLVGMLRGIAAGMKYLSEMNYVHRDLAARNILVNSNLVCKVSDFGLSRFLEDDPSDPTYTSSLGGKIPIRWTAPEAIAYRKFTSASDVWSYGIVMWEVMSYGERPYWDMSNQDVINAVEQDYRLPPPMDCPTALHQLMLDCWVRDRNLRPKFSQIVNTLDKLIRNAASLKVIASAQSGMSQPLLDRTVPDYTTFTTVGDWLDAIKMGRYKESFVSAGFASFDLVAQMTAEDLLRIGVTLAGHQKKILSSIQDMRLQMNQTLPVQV
# [7] = target: T2, Ephrin type-B receptor 3 (Homo sapiens); conditions: at 10 µM
# [8] = target: T3, Ephrin type-B receptor 4 (Homo sapiens) (UniProt P54760); conditions: at 1 µM
# T3 sequence (whole entry): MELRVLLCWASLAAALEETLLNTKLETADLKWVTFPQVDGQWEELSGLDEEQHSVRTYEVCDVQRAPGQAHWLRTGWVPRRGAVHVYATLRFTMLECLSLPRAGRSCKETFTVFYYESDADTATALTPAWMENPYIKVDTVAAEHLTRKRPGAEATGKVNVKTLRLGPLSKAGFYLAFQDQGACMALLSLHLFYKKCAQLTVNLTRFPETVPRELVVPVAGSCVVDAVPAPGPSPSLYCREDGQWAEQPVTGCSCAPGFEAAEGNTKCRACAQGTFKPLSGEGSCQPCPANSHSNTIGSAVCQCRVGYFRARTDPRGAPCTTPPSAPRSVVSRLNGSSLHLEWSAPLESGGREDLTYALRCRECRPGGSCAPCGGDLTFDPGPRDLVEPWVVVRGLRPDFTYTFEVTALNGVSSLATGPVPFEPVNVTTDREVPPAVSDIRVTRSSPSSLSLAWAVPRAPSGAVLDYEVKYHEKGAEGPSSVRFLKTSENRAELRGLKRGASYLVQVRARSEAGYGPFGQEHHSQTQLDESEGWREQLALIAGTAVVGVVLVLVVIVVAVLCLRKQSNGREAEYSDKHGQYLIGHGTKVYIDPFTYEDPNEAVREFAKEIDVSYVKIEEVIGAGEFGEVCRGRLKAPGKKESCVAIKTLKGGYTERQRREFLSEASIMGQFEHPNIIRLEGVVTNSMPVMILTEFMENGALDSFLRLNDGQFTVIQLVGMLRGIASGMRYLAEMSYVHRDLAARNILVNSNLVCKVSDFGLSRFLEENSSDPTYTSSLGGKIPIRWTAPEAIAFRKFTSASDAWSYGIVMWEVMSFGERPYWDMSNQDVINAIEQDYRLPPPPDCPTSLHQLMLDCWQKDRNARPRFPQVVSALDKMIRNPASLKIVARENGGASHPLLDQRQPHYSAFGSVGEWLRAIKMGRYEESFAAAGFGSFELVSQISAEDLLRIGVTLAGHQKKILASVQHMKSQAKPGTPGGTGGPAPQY
# [9] = target: T3, Ephrin type-B receptor 4 (Homo sapiens); conditions: at 10 µM
# [10] = target: Receptor tyrosine-protein kinase erbB-4 (Homo sapiens) (UniProt Q15303); conditions: at 1 µM
# Sequence of Receptor tyrosine-protein kinase erbB-4 (Homo sapiens) (Q15303 whole entry): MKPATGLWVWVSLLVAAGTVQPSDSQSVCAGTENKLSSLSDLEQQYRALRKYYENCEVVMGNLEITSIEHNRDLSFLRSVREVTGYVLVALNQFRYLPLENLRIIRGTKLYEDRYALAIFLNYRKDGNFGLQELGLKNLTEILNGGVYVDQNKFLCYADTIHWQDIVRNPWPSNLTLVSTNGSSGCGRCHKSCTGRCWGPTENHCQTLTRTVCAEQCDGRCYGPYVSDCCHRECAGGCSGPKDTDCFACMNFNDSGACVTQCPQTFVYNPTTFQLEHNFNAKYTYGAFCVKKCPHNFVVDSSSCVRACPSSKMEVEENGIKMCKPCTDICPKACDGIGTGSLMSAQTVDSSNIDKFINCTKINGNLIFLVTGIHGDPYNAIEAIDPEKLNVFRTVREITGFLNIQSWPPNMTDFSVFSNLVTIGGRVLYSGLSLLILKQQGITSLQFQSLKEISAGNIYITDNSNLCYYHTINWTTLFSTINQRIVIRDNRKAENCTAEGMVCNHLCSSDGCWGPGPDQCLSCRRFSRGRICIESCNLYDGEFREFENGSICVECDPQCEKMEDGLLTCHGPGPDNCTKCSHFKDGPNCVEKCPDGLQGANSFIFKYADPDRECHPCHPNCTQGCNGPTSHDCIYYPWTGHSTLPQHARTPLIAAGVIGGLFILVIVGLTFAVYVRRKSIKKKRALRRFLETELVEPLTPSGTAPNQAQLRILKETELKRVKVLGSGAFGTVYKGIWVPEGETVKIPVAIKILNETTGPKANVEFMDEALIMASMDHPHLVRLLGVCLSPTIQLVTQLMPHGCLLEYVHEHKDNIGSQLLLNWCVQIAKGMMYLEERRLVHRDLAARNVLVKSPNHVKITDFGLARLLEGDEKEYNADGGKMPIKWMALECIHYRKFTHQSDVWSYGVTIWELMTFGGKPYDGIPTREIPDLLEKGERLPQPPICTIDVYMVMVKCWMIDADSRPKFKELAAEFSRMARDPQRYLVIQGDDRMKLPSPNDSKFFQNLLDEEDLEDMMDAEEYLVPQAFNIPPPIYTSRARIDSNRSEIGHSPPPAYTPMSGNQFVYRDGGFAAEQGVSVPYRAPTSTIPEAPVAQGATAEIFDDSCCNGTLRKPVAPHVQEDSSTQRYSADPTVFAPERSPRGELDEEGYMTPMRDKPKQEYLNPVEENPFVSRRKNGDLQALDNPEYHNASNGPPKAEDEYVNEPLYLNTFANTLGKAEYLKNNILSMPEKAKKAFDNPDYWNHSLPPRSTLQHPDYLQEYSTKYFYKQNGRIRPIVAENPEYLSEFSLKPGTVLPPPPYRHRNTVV
# Sequence of Ephrin type-A receptor 5 (Homo sapiens) (P54756 whole entry): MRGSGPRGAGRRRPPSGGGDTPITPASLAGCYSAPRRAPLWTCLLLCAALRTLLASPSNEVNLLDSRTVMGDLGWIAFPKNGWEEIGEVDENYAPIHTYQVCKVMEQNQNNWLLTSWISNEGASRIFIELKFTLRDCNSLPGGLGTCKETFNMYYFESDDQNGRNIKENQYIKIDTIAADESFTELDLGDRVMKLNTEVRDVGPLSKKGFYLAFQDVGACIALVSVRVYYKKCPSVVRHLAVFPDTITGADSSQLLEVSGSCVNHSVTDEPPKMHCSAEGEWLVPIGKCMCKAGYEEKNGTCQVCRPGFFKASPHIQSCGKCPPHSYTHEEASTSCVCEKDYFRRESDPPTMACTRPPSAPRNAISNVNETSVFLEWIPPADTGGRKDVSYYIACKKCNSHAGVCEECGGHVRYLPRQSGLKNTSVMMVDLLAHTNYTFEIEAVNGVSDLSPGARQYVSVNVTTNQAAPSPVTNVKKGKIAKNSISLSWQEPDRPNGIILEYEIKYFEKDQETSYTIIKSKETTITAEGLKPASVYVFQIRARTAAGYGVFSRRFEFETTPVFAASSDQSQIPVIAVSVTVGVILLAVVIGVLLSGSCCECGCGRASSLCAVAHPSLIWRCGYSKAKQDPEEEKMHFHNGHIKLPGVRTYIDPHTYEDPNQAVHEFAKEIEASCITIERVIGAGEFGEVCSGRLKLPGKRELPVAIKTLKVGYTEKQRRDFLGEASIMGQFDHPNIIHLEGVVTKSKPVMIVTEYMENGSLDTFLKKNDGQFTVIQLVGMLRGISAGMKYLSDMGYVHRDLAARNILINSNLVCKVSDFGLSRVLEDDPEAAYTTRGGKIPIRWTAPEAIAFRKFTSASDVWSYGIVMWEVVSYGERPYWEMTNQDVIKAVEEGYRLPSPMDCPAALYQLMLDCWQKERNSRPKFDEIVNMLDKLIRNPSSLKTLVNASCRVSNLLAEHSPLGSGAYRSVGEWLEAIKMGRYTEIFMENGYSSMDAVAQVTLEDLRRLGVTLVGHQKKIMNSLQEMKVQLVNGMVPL
# Sequence of Ephrin type-A receptor 4 (Homo sapiens) (P54764 whole entry): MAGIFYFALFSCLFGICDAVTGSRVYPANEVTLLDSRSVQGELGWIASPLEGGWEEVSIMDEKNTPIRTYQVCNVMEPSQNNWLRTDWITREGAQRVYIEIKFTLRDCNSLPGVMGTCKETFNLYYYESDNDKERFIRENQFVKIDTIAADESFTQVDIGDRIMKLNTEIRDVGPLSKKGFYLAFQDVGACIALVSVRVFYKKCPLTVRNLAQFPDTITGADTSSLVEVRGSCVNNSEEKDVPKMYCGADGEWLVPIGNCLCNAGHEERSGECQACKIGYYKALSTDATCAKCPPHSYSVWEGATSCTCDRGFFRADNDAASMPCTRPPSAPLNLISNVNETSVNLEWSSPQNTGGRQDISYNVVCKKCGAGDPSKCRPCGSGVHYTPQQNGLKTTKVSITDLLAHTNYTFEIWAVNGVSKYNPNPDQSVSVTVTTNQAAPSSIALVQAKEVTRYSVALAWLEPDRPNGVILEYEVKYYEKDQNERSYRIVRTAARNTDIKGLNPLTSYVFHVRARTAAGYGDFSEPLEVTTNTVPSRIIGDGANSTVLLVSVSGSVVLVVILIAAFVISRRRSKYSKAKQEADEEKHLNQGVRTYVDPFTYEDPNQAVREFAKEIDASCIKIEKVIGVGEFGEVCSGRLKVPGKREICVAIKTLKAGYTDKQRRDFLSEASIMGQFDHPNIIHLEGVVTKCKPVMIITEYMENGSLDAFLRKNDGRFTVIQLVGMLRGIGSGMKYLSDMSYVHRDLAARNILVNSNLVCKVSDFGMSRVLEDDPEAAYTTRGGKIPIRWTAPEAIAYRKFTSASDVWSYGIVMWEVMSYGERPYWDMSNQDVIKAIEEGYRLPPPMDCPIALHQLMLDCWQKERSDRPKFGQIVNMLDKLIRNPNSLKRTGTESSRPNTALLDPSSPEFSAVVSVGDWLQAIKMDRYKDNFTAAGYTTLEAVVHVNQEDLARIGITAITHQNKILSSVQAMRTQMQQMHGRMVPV
compound,measurement,setting,value
O=C1c2ccccc2-c2nc3nnnn3nc21,residual activity,[1],115%
same,residual activity,[2],102%
same,residual activity,[3],115%
same,residual activity,[4],124%
same,residual activity,[5],138%
same,residual activity,[6],108% (inactive)
same,residual activity,[7],133%
same,residual activity,[8],118%
same,residual activity,[9],115%
same,residual activity,[10],106%

# — ChEMBL document CHEMBL2218924, “A broad activity screen in support of a chemogenomic map for kinase signalling research and drug discovery” (Biochem J, 2013)
